The values below come from PubChem BioAssay (Tox21).

Experiment [1] is described as follows: qHTS assay to identify small molecule antagonists of the estrogen related receptor (ERR) signaling pathway from Tox21 library - cell viability counter screen (AID 1224834). Further: nearly all actives have a fitted effect of over 30% in size. Put shortly:
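Compounds in DMSO were pinned onto ERR cells that had been incubated for 6 h, and the plates were held at 37 C for 17.5 h. CellTiter-Fluor reagent was then added and fluorescence was measured after 30 min.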
(qHTS replaces the single test concentration by a dilution series.)

For experiment [2], the target named is Luciferin 4-monooxygenase (Photinus pyralis) (UniProt P08659). The experiment can be described thus: qHTS assay to identify small molecule inhibitors of firefly luciferase (AID 1224835). Further: nearly all actives have a fitted effect of over 25% in size. Further: potency means the concentration at half of the fitted maximal effect. Put shortly: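 Quantitative HTS format; KM concentrations of both substrates. Purified P. pyralis FLuc activity quantified from luminescence images.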
The nature of experiment [3]: qHTS assay to identify small molecule agonists of the constitutive androstane receptor (CAR) signaling pathway - cell viability counter screen (AID 1224836). Further: series mostly up to about 92 µM; nearly all actives have a fitted effect of over 45% in size. Put shortly:
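Cells were seeded and incubated 4 hrs. Compounds were added across 15 concentrations together with PK11195 at 0.75 uM final. Plates were incubated 23 hrs at 37 C. CellTiter-Fluor was added and fluorescence measured.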

The nature of experiment [4]: qHTS assay to identify small molecule antagonists of the constitutive androstane receptor (CAR) signaling pathway - cell viability counter screen (AID 1224837). Further: series mostly up to about 92 µM; nearly all actives have a fitted effect of over 45% in size. The method, boiled down: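 Cells are seeded, rested 4 hr at 37 C/5% CO2, dosed with compound (15-point series) and 50 nM CITCO, incubated a further 23 hr, and then CellTiter-Fluor reagent is added before fluorescence is read. The line is HepG2 with stable hCAR and CYP2B6-2.2kb.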

Experiment [5] deals with Nuclear receptor subfamily 1 group I member 3 (Homo sapiens) (UniProt Q14994). The experiment can be described thus: qHTS assay to identify small molecule antagonists of the constitutive androstane receptor (CAR) signaling pathway (AID 1224838).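 Further: HepG2 cells stably expressing hCAR with CYP2B6 luciferase reporter stimulated by CITCO; nearly all actives have a fitted effect of over 40% in size.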 Put shortly:
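Luminescence from a CYP2B6-2.2kb promoter reporter in hCAR-expressing HepG2 cells reflects CAR signaling. Cells received compounds at 15 concentrations and 50 nM CITCO (final), then incubated 24 h at 37 C/5% CO2.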

The target is the same in experiment [6]. Nature of the experiment: qHTS assay to identify small molecule agonists of the constitutive androstane receptor (CAR) signaling pathway (AID 1224839). Further: nearly all actives have a fitted effect of over 15% in size. Further: potency means the concentration at half of the fitted maximal effect. The method, boiled down: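 Cells were plated and incubated 4 hrs, then dosed with compounds at 15 concentrations. PK11195 was added to 0.75 uM final. After 24 hrs at 37 C, luciferase luminescence was measured.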

Experiment [7] is described as follows: qHTS assay to identify small molecule antagonists of the estrogen related receptor signaling pathway with the pleiotropic PPARgamma coactivator (PGC) from Tox21 10K library - cell viability counter screen (AID 1224840; active means well fitted cell-killing curve with a large enough effect in the repeat runs, not every such curve was filed as active; further: nearly all actives have a fitted effect of over 40% in size). Put shortly: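 Cell viability is measured by CellTiter-Fluor fluorescence in PGC/ERR cells that receive compounds after a 6-hour attachment period and are then incubated 17.5 hours at 37 C.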

Experiment [8] can be described thus: qHTS assay to identify small molecule antagonists of the estrogen related receptor signaling pathway with the pleiotropic PPARgamma coactivator (PGC) from Tox21 10K library (AID 1224841; call rule not given here; further: actives are mostly falling curves and most rising ones were filed inactive; nearly all actives have a fitted effect of over 50% in size; further: potency means the concentration at half of the fitted maximal effect). Put shortly:
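Cells stably carrying the PGC/ERR reporter, seeded at 2,000 per well, received pin-transferred compounds 6 h post-plating. Exposure lasted 18 h at 37 C. Signal: One-Glo luminescence.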

Experiment [9] can be described thus: qHTS assay to identify small molecule agonists of the estrogen related receptor signaling pathway with the pleiotropic PPARgamma coactivator (PGC) from Tox21 10K library (AID 1224842). Further: nearly all actives have a fitted effect of over 15% in size. Further: potency means the concentration at half of the fitted maximal effect. The method, boiled down: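 PGC/ERR reporter cells (NTP line) were seeded 2,000 per well, rested 6 h at 37 C/5% CO2, then pin-dosed with compounds in DMSO for 18 h at 37 C; luciferase read by One-Glo luminescence after 30 min at room temperature.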

Results filed as inconclusive are left out. Values without a mark were called inactive. The source made the active and inactive calls. Unless noted, the call rests on the fitted dose curve; in most records, active means well fitted curve in the direction sought with a large enough effect in the repeat runs; inconclusive means weak or mixed curves; inactive means no such curve, though single readings can be large; an effect the other way counts as inactive or inconclusive.

Nuclear receptor subfamily 1 group I member 3 (Homo sapiens), sequence (Q14994 whole entry, looked up): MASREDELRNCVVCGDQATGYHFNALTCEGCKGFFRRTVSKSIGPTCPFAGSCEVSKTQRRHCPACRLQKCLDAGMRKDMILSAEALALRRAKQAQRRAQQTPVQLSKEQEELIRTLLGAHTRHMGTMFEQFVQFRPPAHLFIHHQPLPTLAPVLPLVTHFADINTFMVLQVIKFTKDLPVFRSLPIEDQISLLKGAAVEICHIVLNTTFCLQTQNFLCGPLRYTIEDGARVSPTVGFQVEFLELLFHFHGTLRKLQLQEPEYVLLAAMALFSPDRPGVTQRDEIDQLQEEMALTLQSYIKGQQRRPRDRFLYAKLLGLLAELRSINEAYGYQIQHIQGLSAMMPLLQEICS
Luciferin 4-monooxygenase (Photinus pyralis), sequence (P08659 whole entry, looked up): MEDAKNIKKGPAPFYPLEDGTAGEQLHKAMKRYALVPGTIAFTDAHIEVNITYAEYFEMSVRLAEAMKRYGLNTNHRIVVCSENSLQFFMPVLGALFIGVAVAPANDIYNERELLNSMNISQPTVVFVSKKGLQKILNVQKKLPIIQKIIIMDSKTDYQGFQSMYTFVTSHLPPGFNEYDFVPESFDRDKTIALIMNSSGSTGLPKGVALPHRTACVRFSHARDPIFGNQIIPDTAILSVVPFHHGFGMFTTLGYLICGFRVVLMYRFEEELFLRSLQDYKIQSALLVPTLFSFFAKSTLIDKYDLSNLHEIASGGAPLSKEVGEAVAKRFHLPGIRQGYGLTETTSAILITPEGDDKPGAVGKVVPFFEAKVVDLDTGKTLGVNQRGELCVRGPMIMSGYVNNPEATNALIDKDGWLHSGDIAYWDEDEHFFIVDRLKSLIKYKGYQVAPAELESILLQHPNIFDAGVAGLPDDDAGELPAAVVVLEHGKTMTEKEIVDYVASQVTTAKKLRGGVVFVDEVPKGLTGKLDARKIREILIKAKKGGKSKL

`CN(C)CCOC(c1ccc(Cl)cc1)c1ccccn1` (stereo not given): the Potency entry in experiment [1], in experiment [2], in experiment [5] and in [6] was “inactive” in each case. In addition, the outcome in experiment [3], in experiment [4] and in experiment [7] was inactive.
As to `O=S(=O)(O)c1ccccc1O`, the Potency result in experiment [1], in experiment [2], in experiment [5], in experiment [6], in [8] and in experiment [9] was “inactive” each time. The molecule was called inactive in experiment [3], in experiment [4] and in [7].
Regarding `OC1OC[C@@H](O)[C@H](O)[C@H]1O` (stereo not given in full), the Potency result in experiment [1], in experiment [2], in experiment [5] and in experiment [6] was “inactive” in each case. Further, the call in experiment [3], in experiment [4] and in experiment [7] was inactive.
With `Cc1ccc(Nc2ccc(O)c3c2C(=O)c2ccccc2C3=O)cc1`, the Potency result in [1], in experiment [2], in experiment [5] and in experiment [6] was “inactive” throughout. The result in experiment [3], in experiment [4] and in experiment [7] was inactive.
As for `CC(=O)c1ccc(C)cc1`, the Potency entry in [1], in experiment [2], in [5] and in [6] was “inactive” in each case. Besides, the molecule was classed as inactive in [3], in [4] and in experiment [7].
As for `CC(C)CCCC(C)CCCC(C)CCCCC(C)CCCC(C)CCCC(C)C` (stereo not given), the Potency result in experiment [1], in experiment [2], in [5] and in [6] was “inactive” in each case. The molecule was classed as inactive in experiment [3], in experiment [4] and in experiment [7].
As for `CCCCCCC(=O)OCC`, the Potency entry in [1], in experiment [2], in [5], in experiment [6], in experiment [8] and in experiment [9] was “inactive” in each case. For the same molecule, the molecule was called inactive in [3], in [4] and in experiment [7].
As for `CCCCN(CCO)CCO`, the Potency entry in [1], in experiment [2], in experiment [5], in [6], in experiment [8] and in [9] was “inactive” throughout. In addition, the call in experiment [3], in experiment [4] and in experiment [7] was inactive.
As for `CC(C)CCOC(=O)CC(C)C`, the Potency result in [1], in experiment [2], in experiment [5] and in [6] was “inactive” throughout. Also, the molecule was called inactive in experiment [3], in [4] and in experiment [7].
Regarding `CCN(CC)C(=O)c1ccc(O)c(OC)c1`, the Potency result in experiment [1], in [2], in experiment [5] and in experiment [6] was “inactive” in each case. In addition, the outcome in experiment [3], in [4] and in experiment [7] was inactive.
For `CCO[Si](C)(OCC)OCC`, the Potency entry in experiment [1], in experiment [2], in experiment [5], in experiment [6], in [8] and in experiment [9] was “inactive” each time. Further, the call in experiment [3], in experiment [4] and in [7] was inactive.
Consider `CCCCOCC(C)OCC(C)O` (stereo not given), for which the Potency entry in experiment [1], in [2], in [5] and in experiment [6] was “inactive” in each case. Moreover, the molecule was called inactive in [3], in [4] and in experiment [7].
On to `CCN(CC)S(=O)(=O)c1ccc(C(=O)O)cc1`, for which the Potency entry in experiment [1], in [2], in experiment [5] and in experiment [6] was “inactive” each time. Besides, the outcome in experiment [3], in experiment [4] and in experiment [7] was inactive.
For the molecule `COC(C(=O)O)c1ccccc1` (stereo not given), the Potency result in experiment [1], in [2], in experiment [5] and in [6] was “inactive” each time. Also, the result in experiment [3], in experiment [4] and in experiment [7] was inactive.
Regarding `NC(=O)CCCCC1CCSS1` (stereo not given), the Potency result in experiment [1], in experiment [2], in experiment [5] and in [6] was “inactive” each time. Moreover, the molecule was classed as inactive in [3], in experiment [4] and in experiment [7].
Consider `CN(C)CCn1nnnc1SCC1=C(C(=O)O)N2C(=O)[C@@H](NC(=O)Cc3csc(N)n3)[C@H]2SC1`, for which the Potency entry in experiment [1], in experiment [2], in experiment [5] and in [6] was “inactive” each time. For the same molecule, the molecule was classed as inactive in experiment [3], in [4] and in [7].
Turning to `OC[C@H]1O[C@@H]2O[C@H]3[C@H](O)[C@@H](O)[C@@H](O[C@H]4[C@H](O)[C@@H](O)[C@@H](O[C@H]5[C@H](O)[C@@H](O)[C@@H](O[C@H]6[C@H](O)[C@@H](O)[C@@H](O[C@H]7[C@H](O)[C@@H](O)[C@@H](O[C@H]8[C@H](O)[C@@H](O)[C@@H](O[C@H]9[C@H](O)[C@@H](O)[C@@H](O[C@H]1[C@H](O)[C@H]2O)O[C@@H]9CO)O[C@@H]8CO)O[C@@H]7CO)O[C@@H]6CO)O[C@@H]5CO)O[C@@H]4CO)O[C@@H]3CO`, the Potency result in experiment [1], in [2], in experiment [5], in experiment [6], in [8] and in experiment [9] was “inactive” in each case. The result in experiment [3], in experiment [4] and in experiment [7] was inactive.
With `Cc1onc(-c2ccccc2)c1-c1ccc(S(N)(=O)=O)cc1`, the Potency result in [1], in experiment [2], in experiment [5], in [6] and in experiment [9] was “inactive” throughout. For the same molecule, the molecule was called inactive in experiment [3], in experiment [4] and in experiment [7]. Also, the Potency in [8] was 23.7 µM (active).
Turning to `C/C=C1\C(=O)C[C@H]2[C@@H]3CCC4=CC(=O)CC[C@]4(C)[C@H]3CC[C@]12C`, the Potency result in experiment [1], in experiment [2] and in experiment [5] was “inactive” each time. Also, the molecule was called inactive in [3], in experiment [4] and in experiment [7].
With `CC(C)c1ccc2oc3nc(N)c(C(=O)O)cc3c(=O)c2c1`, the Potency entry in experiment [1], in experiment [5] and in [8] was “inactive” in each case. The Potency in [2] is 0.275 µM (active); in experiment [6], 0.841 µM (active); in experiment [9], 1.33 µM (active). For the same molecule, the outcome in [3], in experiment [4] and in [7] was inactive.
With `C1=C\CC/C=C\CC/C=C\CC/1`, the Potency entry in [1], in experiment [2], in [5], in [6], in [8] and in [9] was “inactive” throughout. In addition, the result in [3], in experiment [4] and in experiment [7] was inactive.
`CCCCC1CCCCC(=O)O1` (stereo not given): the Potency entry in experiment [1], in experiment [2], in [5], in [6], in [8] and in experiment [9] was “inactive” in each case. The molecule was classed as inactive in [3], in experiment [4] and in experiment [7].
In the case of `CCC(C)(C)C1CCC(OC)CC1` (stereo not given), the Potency result in [1], in experiment [2], in experiment [5], in [6], in experiment [8] and in experiment [9] was “inactive” throughout. Also, the molecule was called inactive in experiment [3], in experiment [4] and in experiment [7].
On to `O=C(O)C(O)[C@H](O)[C@@H](O)[C@H](O)[C@H](O)CO` (stereo not given in full), for which the Potency entry in [1], in experiment [2], in [5], in [6] and in experiment [9] was “inactive” each time. The result in [3], in experiment [4] and in [7] was inactive.
As for `CCCC(C)C(=O)O` (stereo not given), the Potency result in experiment [1], in experiment [2], in experiment [5], in experiment [6] and in experiment [9] was “inactive” in each case. For the same molecule, the result in experiment [3], in experiment [4] and in experiment [7] was inactive. Besides, the Potency in experiment [8] was 52.3 µM (active).
Consider `CCC(=O)/C=C/c1ccc(OC)cc1`, for which the Potency entry in experiment [1], in experiment [5], in experiment [8] and in experiment [9] was “inactive” throughout. The Potency in experiment [2] is 35.6 µM (active); in experiment [6], 54.5 µM (active). The call in experiment [3], in experiment [4] and in experiment [7] was inactive.
With `CCCCCCCCCCCCCCC`, the Potency entry in experiment [1], in [2], in [5], in [6], in experiment [8] and in experiment [9] was “inactive” each time. Moreover, the molecule was called inactive in experiment [3], in experiment [4] and in experiment [7].
